Source: PubChem BioAssay (NCATS)
Records with an inconclusive call do not appear. Unmarked numbers belong to inactive results. The call rests on the fitted dose curve; in most records, active means well fitted activation curve with a large enough effect; inconclusive means small, poorly fitted or top-dose-only effect; inactive means flat fitted curve, though single readings scatter.

Experiment: Primary redox qHTS assay for identification of artifact compounds. (AID 1845223);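 further: 0% = DMSO and 100% = reference compound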
Conditions: Amplex Red/HRP redox cycling with DTT, fluorescence; series mostly up to 53.8 µM; redox activity (% of DA3003): at the top concentration
In short: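 Amplex Red (25 uM) and HRP (250 mU/mL) in HBSS, with compounds for 15 min, then 250 uM DTT for 30 min, room temperature, dark. Fluorescence 525/598 nm read; normalized to DMSO and 10 uM DA3003; Hill fit.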

Row | Structure (SMILES) | redox activity (% of DA3003)
1 | O=C(Nc1nnc(-c2ccc3c(c2)OCCO3)o1)C1CCCCC1 | -0.647%
2 | CC(C)n1c(=O)c(C(=O)NC2CC3CCC(C2)N3C[C@@H](O)CN(C)S(C)(=O)=O)cc2ccccc21 (stereo partly specified) | 3.19%
3 | NCC1CCN(c2nccc(-c3ccc4ccccc4c3)n2)CC1 | 17.2%
4 | CCOc1ccc(-n2c(C(C)N(Cc3cccnc3)C(=O)Cc3ccc(F)c(C(F)(F)F)c3)nc3ncccc3c2=O)cc1 (stereo unspecified) | 0.293%
5 | CC(C)S(=O)(=O)c1ccc2nccc(Nc3ccc4scnc4c3)c2c1 | 14.9%
6 | CCC(C)CC(=O)OC1C(=O)C(CO)=CC(O)C1C(C)C (stereo unspecified) | 4.11%
7 | COc1cc(-n2cnc3cc(-c4ccc(Cl)cc4)sc3c2=O)ccc1OCCN1CCCC1 | 8.04%
8 | CCc1ccc(-c2nc(CSCC(=O)NCCc3ccccc3)c(C)o2)cc1 | 4.42%
9 | CC(=O)O[C@@H]1[C@@H](OC(C)=O)[C@H](C)O[C@@H](O[C@H]2[C@@H]3C=CO[C@@H](O[C@@H]4O[C@H](CO)[C@@H](O)[C@H](O)[C@H]4O)[C@@H]3[C@@]3(CO)O[C@@H]23)[C@@H]1OC(=O)/C=C/c1ccccc1 | 8.01% [at 25.6 µM]
10 | COc1ccccc1-c1ccc(-c2cn(C(=O)N3CCCCC3Cc3ccccc3)nn2)cc1 (stereo unspecified) | -1.37%
11 | CC(C)=CCc1cc2c(cc1O)OC[C@H]1c3ccc(O)cc3O[C@@H]21 | -1.6%
12 | COc1ccccc1C(=O)Nc1cccc(NC(=O)c2cccc(C)c2)c1 | 4.97%
13 | COC1CC(=O)C23C(=O)NC(CC(C)C)C2C(C)C(C)=CC3/C=C(\C)CCCC1O (stereo unspecified) | 6.12% [at 25.6 µM]
14 | CNc1nc(Nc2ccc(C(=O)N3CCOCC3)cc2OC)nc2[nH]cc(Cl)c12 | 4.12%
15 | O=C([C@@H](Cc1cccc(C(F)(F)F)c1)NS(=O)(=O)c1cc(F)c2c(c1)CCNC2)N1CCCC1 | 15.9%
16 | CC(C)c1ccc(-c2cc(=O)c3ccccc3o2)cc1 | -0.765%

Row | Structure (SMILES) | redox activity (% of DA3003)
17 | Cc1ccc(-c2ncccn2)c(C(=O)N2C[C@H](COc3ccc(F)cn3)CC[C@H]2C)c1 | 13%
18 | O=C(Nc1nc2ccc([N+](=O)[O-])cc2s1)C1CCCCC1 | -5.57%
19 | C/C1=C\CCC2=CC(OC2=O)C(C)(C)/C=C/C1=O (stereo unspecified) | -6.82%
20 | CC(O)(C(=O)C1CC1(CO)COC1OC(CO)C(O)C(O)C1O)C1C(O)CC2C3CC=C4CC(O)CC(O)C4(C)C3C(O)CC21C (stereo unspecified) | -13% [at 25.6 µM]
21 | COc1cc2c(c(OC)c1CC=C(C)C)C[C@H](c1ccc(O)c(CC=C(C)C)c1O)CO2 | -1.66% [at 25.6 µM]
22 | CCC(C)C(=O)OC1C(C)C2(O)C(C=C(CO)CC3(O)C(=O)C(C)=CC32)C2C(C)(C)C12OC(=O)C(C)C (stereo unspecified) | 3.61% [at 25.6 µM]
23 | COC1CCN(c2cccc(-c3cc(NC(C)=O)nc(-n4nc(C)cc4C)n3)n2)CC1 | 13%
24 | COc1ccc(OC)c(-c2ccc(NC(=O)c3ccncc3F)cc2)c1 | -1.51%
25 | Cc1cc(C(=O)Nc2cc(Nc3ccc4c(/C=C/c5ccccn5)n[nH]c4c3)ccc2F)n(C)n1 | -2%
26 | Cc1ccc(O)cc1Nc1ccnc(Nc2cccc(C(N)=O)c2)n1 | -3.12%
27 | Cc1ccnn1-c1ccc(C(=O)N2CCN(S(=O)(=O)c3ccc(Cl)c(C(F)(F)F)c3)CC2)cc1 | -6.68%
28 | Cn1ncnc1[C@@H]1c2n[nH]c(=O)c3cc(F)cc(c23)N[C@H]1c1ccc(F)cc1 | -9.94%
29 | CN1CC2CN(c3ccc4oc5ccccc5c(=O)c4c3)CC2C1 (stereo unspecified) | 19.3% [at 25.6 µM]
30 | CC(C)S(=O)(=O)NC[C@@H]1CC(c2ccc(N3CCCC3)c(F)c2)=NO1 | 15%
31 | COc1cc(F)c(C(C)C)cc1-c1ccc(C(F)(F)F)cc1CN1C(=O)OC(c2cc(C(F)(F)F)cc(C(F)(F)F)c2)C1C (stereo unspecified) | -5.3%
